Source: PubChem BioAssay (National Center for Advancing Translational Sciences (NCATS))
SARS PLpro yeast – blocks SARS-CoV papain-like protease in a yeast assay; S. cerevisiae expressing SARS-CoV PLpro, growth rescue; 330,000 compounds, 0.19% hits; Potency, µM (highest dose often 32.9 µM), usual class: activators; calls by dose curve; also: nearly all actives have a fitted effect of over 55% in size
Pf growth 96h – inhibits malaria parasite growth, 96 h; P. falciparum luciferase reporter growth, 96 h; Potency, µM (doses to about 28.7 µM), most hits filed as inhibitors; 320,000 compounds, 6.9% hits; AID 504834
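Compounds incubated with erythrocytes infected by luciferase-expressing P. falciparum (2% hematocrit, 0.05% parasitemia final) for 96 hours, 37 C in 5% CO2. Growth inhibition scored as decreased luciferase luminescence.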
NS1 inh – influenza NS1 inhibition. AID 2326. Potency, µM (titrated, usually from 46.1 µM). 270,000 compounds, 0.4% hits; calls by dose curve; also: actives are rising curves; nearly all actives have a fitted effect of over 50% in size
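A cell-based growth assay was used: compounds that relieve NS1-induced slow growth of budding yeast raise OD600. Assay medium was yeast nitrogen base with ammonium sulphate and -URA supplement, pH 6.0, with 2% galactose.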
Pf growth 48h – P. falciparum growth inhibition at 48 hours (one generation) | P. falciparum luciferase growth in erythrocytes, 48 h | Potency, µM (doses to about 28.7 µM), hits mostly inhibitors | 310,000 compounds, 5.9% hits | AID 504832
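A one-generation exposure of luciferase-tagged malaria parasites in RPMI 1640/Albumax erythrocyte culture, 37 C and 5% CO2. Inhibition is inferred from decreased luminescence after adding detection reagent.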
Hits are given with their value; - = inactive; ? = inconclusive; . = no result shown; [ ] = remark or other dose. In the library only some 10% were active in any assay of this set; here they are far more common. Unless noted, calls follow the shape of the dose curve; as a rule, active = well fitted inhibition curve with a large enough effect; inconclusive = small, poorly fitted or top-dose-only effect, or another doubt; inactive = no such curve, though single readings can be large or run the other way.

SMILES	SARS PLpro yeast	Pf growth 96h	NS1 inh	Pf growth 48h
CCc1nc(SCC(=O)NNC(=O)C2CCCCC2)c2ccccc2n1	-	-	-	-
O=c1c2cnn(-c3ccc(F)cc3)c2ncn1Cc1ccccc1	?	8.3µM	-	-
CCOc1ccc(-n2c(SCc3ccc([N+](=O)[O-])cc3)nnc2-c2ccccc2)cc1	-	4.7µM	-	?
CC(C)(C)NC(=O)C(c1cccs1)N(Cc1ccc(F)cc1)C(=O)c1csnn1 (stereo unspecified)	-	-	-	9.3µM
CS(=O)(=O)c1ccc([C@H](O)[C@H](CO)NC(=O)C(Cl)Cl)cc1	.	?	.	-
CN(C)c1ccc(C=NC(CO)C(O)c2ccc([N+](=O)[O-])cc2)cc1 (stereo unspecified)	-	-	-	-
COc1ccc(S(=O)(=O)NCCOc2ccc(Cl)cc2)cc1	?	-	.	-
CC(C)C[C@@H]1NC(=O)[C@H](C(C)C)NC(=O)c2cc([N+](=O)[O-])cc(I)c2OCC[C@@H](C(N)=O)NC1=O	-	-	?	-
CCCCCc1cc(=O)oc2c(C(CCN3CCCCC3)c3ccc4c(c3)OCO4)c(OC)cc(OC)c12 (stereo unspecified)	-	4.65µM	-	10.4µM
CN(C)c1ccc(C(c2ccc(N(C)C)cc2)c2ccc([N+](=O)[O-])cc2)cc1	-	12µM	-	-
[O-][n+]1cccc2c(Br)cc(Br)c(O)c21	-	-	.	-
Cc1ccc(-n2nc3c(N4CCC(C(=O)N5CCCCCC5)CC4)nnc(C)c3c2C)cc1	-	12µM	-	?
Cc1ccccc1OCc1nnc(SCc2cc(=O)[nH]c3ccccc23)n1-c1ccccc1	-	?	-	?
CCC(=O)NC(c1cccs1)c1cc(Cl)c2ccccc2c1O (stereo unspecified)	-	?	.	-
O=C(N/N=C/c1ccco1)c1cc(-c2ccc(Cl)s2)[nH]n1	-	?	.	9.28µM
CCc1nnc(NC(=O)c2ccc(S(=O)(=O)N3CCCC(C)C3)cc2)s1 (stereo unspecified)	-	-	-	-
CC(C)OC(=O)Cn1c(=O)oc2ccccc21	-	2.33µM	-	.
CCCCCc1cc(=O)oc2c(C(CCN(CC)CC)c3cc(OC)c(OC)c(OC)c3)c(OC)cc(OC)c12 (stereo unspecified)	-	3.7µM	-	13.1µM
CN(CC(=O)Nc1cccc(F)c1)C(=O)c1ccc(COc2ccccc2)o1	-	?	.	?
CCCCn1cnc2c1c(=O)n(CC(=O)c1cc(C)n(C)c1C)c(=O)n2CC(C)C	-	12µM	-	.
C[n+]1cccc2c(Br)ccc([O-])c21	-	2.3µM	-	?
COc1ccc2[nH]c(C(=O)N/N=C/c3ccc(O)cc3O)cc2c1	?	?	-	6.6µM
CN(C)c1ccc(NC(=O)Oc2ccccc2)cc1	-	0.147µM	-	.
CC(C)(C)c1ccc(C(=O)NC(=O)CSc2n[nH]c(N)n2)cc1	-	-	.	-
COc1ccc([C@@H]2[C@@H]3C(=O)N(C(C)(C)C)C(=O)[C@@H]3[C@]3(C)C(=O)N(c4cccc(C)c4)C(=O)N23)cc1	-	-	-	-
SMILES	SARS PLpro yeast	Pf growth 96h	NS1 inh	Pf growth 48h
Cc1ccc(-c2c(C(=O)N/N=C/C3CC=CCC3)nnn2-c2nonc2N)cc1 (stereo unspecified)	-	9.3µM	-	?
C/C(CC(=O)Nc1cc(C)ccn1)=N\NC(=O)C(=O)Nc1cccc(C)c1	-	1.47µM	-	-
O=C(CSc1nc2cc(Cl)ccc2c(=O)n1Cc1ccco1)Nc1ccc(S(=O)(=O)N2CCOCC2)cc1	-	10.4µM	?	?
CCC1CN(C(=O)N2CCC(C(=O)NCc3ccc(OC)cc3OC)CC2)c2ccccc2O1 (stereo unspecified)	?	-	-	-
Cc1cccc(/C=N/c2sc3c(c2C(=O)OC(C)(C)C)CCN(C)C3)c1O	-	1.9µM	-	?
CCOC(=O)[C@@H]1[C@H]2COc3ccccc3[C@H]2N2C(=O)N(c3ccc(Cl)cc3)C(=O)[C@]12C	-	8.3µM	-	13µM
O=c1cc(CN2CCN(Cc3ccccc3)CC2)c2ccc(O)cc2o1	-	?	-	?
CCOc1ccc(C2C=C(c3ccc(C)cc3)Nc3nnnn32)cc1 (stereo unspecified)	-	13µM	-	8.3µM
CC1CCN(C(C)C(=O)Nc2cc(S(=O)(=O)N3CCCCC3)ccc2Cl)CC1 (stereo unspecified)	-	9.3µM	.	12µM
COc1ccc(CN(C)C(=O)c2cc(S(=O)(=O)N3CCOCC3)ccc2N2CCCC2)cc1	.	?	.	9.28µM
Clc1cccc(Cl)c1CSc1nnc(-c2ccncc2)s1	-	2.1µM	-	2.6µM
NNC(=O)c1csc(-c2ccc(C(F)(F)F)cc2Cl)n1	-	-	-	-
CCOC(=O)c1c(/N=C/c2cc(C)ccc2O)sc2c1CCN(C)C2	-	?	-	-
Cc1ccc(-n2ncc3c(=O)n(CC(=O)NC4CCCCC4)cnc32)cc1	-	4.7µM	-	-
CN1CCN(S(=O)(=O)c2ccc(-c3ccc(Cl)cc3)cc2)CC1	-	.	-[9.22 µM]	-
CCCS(=O)(=O)n1nc(-c2ccc(OC)cc2OC)cc1N	-	?	?	-
COc1ccc(CCNC(=O)c2cc(C3CC3)on2)cc1OC	-	-	-	-
Cc1noc(C)c1C(=O)OCC(=O)Nc1ccccc1SCC#N	-	-	.	-
O=C(N/N=C(\Cc1ncc[nH]1)c1ccccc1)c1cccnc1	-	?	.	9.28µM
Cn1c(Cc2cccs2)nnc1SCC(=O)Nc1ccc(F)cc1F	-	-	.	-
CCOc1cccc2cc(C(=O)Oc3ccc(OC)cc3)c(=O)oc12	-	-	-	-
CCc1ccc(NC(=O)C[n+]2cc(-c3ccc(C)cc3)n3c2CCC3)cc1	-	1.5µM	-	2.9µM
CCSc1nnc(NC(=O)C2(C)Cc3ccccc3C(=O)O2)s1 (stereo unspecified)	-	-	-	13.1µM
NC(=O)C1CCN(c2nc(-c3ccc(C(F)(F)F)cc3)cs2)CC1	.	-	.	?
Cc1ccc(OCCNC(=O)c2cc(C(=O)NCCOc3ccc(C)cc3)cc([N+](=O)[O-])c2)cc1	-	1.17µM	?	11.7µM
SMILES	SARS PLpro yeast	Pf growth 96h	NS1 inh	Pf growth 48h
CC1CCCC(NC(=O)CN2CCN(S(=O)(=O)c3cccs3)CC2)C1C (stereo unspecified)	-	-	.	?
C=CCn1c(=O)c(C(=O)NC2CC2)c(O)c2cc(OC)c(OC)cc21	-	12µM	-	-
COc1ccc(NC(=O)CN(C)C(=O)c2oc3ccccc3c2C)cc1	-	3.7µM	.	?
COC(=O)CCCC(=O)NC(C)c1cnn(-c2ccccc2C)c1C (stereo unspecified)	-	13µM	-	-
O=C(NNc1nc(-c2ccccc2)cs1)c1cccs1	-	?	-	?
CS(=O)(=O)Nc1cccc(C2=NN(C(=O)CCC(=O)O)C(c3cccs3)C2)c1 (stereo unspecified)	-	-	-	-[0.00184 µM]
OCCN1CCN(CCCN2c3ccccc3C=Cc3ccccc32)CC1	.	6µM	-	6.7µM
O=C(N/N=C/c1ccccn1)c1ccccc1	-	-	-	?
CCCN1CCN(C(=O)C2CCN(c3nnc(C)c4c(C)n(-c5ccc(C)cc5)nc34)CC2)CC1	-	?	-	10µM
COc1ccc(/C=C2\SC(=O)N(CC(=O)NNC(=O)c3ccccc3O)C2=O)cc1	-	3.3µM	-	-
